Reference: PubChem BioAssay
Records with an inconclusive call do not appear. The source made the active and inactive calls.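 The calls were made as follows, unless noted: active = cell viability at or below a set limit in both duplicate runs, the limit being the all-compound median minus 4 SD (cut at about 23% in these data, passing the limit was not always enough); inconclusive = no clear call, values can overlap the other calls; inactive = the rest.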

Legend:
[1] = reducers of endogenous Her2 protein level, primary screen, SKBR3 breast tumor cells, AlphaScreen, ATP viability (AID 461;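 active = Her2 level under about 52% in both replicate screens, with viability over 70% of control, limit read from the data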;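 as to Her2 level: lower value means less Her2 protein in the cells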;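 as to viability: percent of carrier control wells set as 100% viability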); conditions: 18-24 h, measured here: SKBR3 viability, ATP luminescence, at 10 µM
[2] = target: Receptor tyrosine-protein kinase erbB-2 (Homo sapiens) (UniProt P04626); assay: as above; conditions: 18-24 h, at 10 µM, stronger effect = lower value
Sequence of Receptor tyrosine-protein kinase erbB-2 (Homo sapiens) (P04626 whole entry, looked up): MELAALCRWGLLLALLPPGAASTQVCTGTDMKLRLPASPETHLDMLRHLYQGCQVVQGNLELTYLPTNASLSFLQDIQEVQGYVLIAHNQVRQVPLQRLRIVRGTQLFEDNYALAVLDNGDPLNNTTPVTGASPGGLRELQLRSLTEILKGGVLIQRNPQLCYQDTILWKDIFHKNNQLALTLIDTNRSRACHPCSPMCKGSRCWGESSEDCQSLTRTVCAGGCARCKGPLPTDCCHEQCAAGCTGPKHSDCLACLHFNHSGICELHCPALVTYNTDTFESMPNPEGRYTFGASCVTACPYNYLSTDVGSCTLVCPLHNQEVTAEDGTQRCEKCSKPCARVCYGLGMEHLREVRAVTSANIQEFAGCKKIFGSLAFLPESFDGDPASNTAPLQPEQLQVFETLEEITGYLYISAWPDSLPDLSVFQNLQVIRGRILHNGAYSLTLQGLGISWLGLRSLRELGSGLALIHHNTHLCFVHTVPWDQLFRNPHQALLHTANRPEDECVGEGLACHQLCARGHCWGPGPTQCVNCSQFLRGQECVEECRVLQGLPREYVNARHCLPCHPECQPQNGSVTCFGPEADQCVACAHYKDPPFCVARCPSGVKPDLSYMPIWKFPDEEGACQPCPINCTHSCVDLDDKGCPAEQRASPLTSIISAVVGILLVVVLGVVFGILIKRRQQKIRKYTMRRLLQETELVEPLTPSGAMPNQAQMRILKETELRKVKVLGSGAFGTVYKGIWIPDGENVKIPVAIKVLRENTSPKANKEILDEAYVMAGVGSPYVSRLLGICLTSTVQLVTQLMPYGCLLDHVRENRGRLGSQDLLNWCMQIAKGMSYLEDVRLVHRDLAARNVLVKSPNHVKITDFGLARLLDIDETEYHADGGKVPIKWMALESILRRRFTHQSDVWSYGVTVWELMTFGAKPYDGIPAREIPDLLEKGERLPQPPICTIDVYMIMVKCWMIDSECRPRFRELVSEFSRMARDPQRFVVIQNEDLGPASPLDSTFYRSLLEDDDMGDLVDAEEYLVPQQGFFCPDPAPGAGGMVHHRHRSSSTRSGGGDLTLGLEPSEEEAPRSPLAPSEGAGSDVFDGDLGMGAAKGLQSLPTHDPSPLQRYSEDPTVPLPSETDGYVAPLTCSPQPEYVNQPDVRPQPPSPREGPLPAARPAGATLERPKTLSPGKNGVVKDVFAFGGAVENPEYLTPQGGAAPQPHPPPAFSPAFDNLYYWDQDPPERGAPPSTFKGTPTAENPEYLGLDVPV

[3] = SK-BR-3 cell growth inhibitors, pilot screen, 24 h, human (AID 572;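 active = viability at or below 10% of carrier control in both of two separate runs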;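 also: compound exposure lasted between 18 and 24 h rather than exactly 24 h; 100% = carrier-treated control wells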); conditions: SK-BR-3 viability, CellTiter-Glo luminescence, at 10 µM, stronger effect = lower value
[4] = HUVEC growth inhibition – cell-based, human, primary screen (AID 575;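 active = viability at or below 30% in both replicate assays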;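 also: 100% = median of untreated cell wells with 0.1% DMSO on each plate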); conditions: HUVEC proliferation, CellTiter-Glo luminescence, 72 h; at 10 µM; stronger effect = lower value
[5] = growth inhibitors of H69AR lung tumor, primary screen, human, duplicate replicates (AID 580;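 active = viability at or under a set limit in both replicates, limit being median viability minus 3 SD, cut at about 48% in these data, passing the limit was not always enough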;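 also: 100% = mean luminescence of untreated wells and 0% = no signal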); conditions: H69AR lung tumor cells viability, ATP luminescence, 72 h; at 10 µM; stronger effect = lower value
[6] = reversal of MRP1-mediated doxorubicin resistance, pilot screen, H69AR cells, doxorubicin co-treatment (AID 601;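 active = viability loss from added drug above about 55%, and viability with drug at most 40%, in both replicates, limit read from the data, passing the limit was not always enough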); conditions: CellTiter-Glo, 72 h, at 10 µM; for differential viability (reversal): stronger effect = higher value
[7] = 384-well plate pilot, post-Golgi transport modulator project, inhibition of yeast transport mutant growth (AID 636; in the data active = inhibition above about 31%); conditions: absorbance 615 nm, about 18 h, stronger effect = higher value
[8] = growth suppression of yeast trafficking mutant, preliminary HTS, modulators of trafficking downstream of Golgi apparatus project, 1536-format plate, OD 615 nm (AID 637; in the data active = inhibition above about 30%); conditions: yeast transport mutant growth, absorbance 615 nm, 18 h; stronger effect = higher value
[9] = OD615 S. cerevisiae growth inhibition, permissive medium, pilot counter-assay, permissive growth control for S. cerevisiae lifespan shortening project (AID 705;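 active = growth inhibition above 25% in both replicates, a cutoff set 3 SD above the mean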); conditions: OD615, 24 h, at 10 µM, stronger effect = higher value
[10] = Restrictive medium S. cerevisiae growth inhibition, OD615, pilot screen of yeast lifespan reduction project, restrictive growth control (AID 706;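 active = growth inhibition above a set limit, 3 SD over mean compound inhibition, in both replicates, cut at about 43% in these data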;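 also: modified DeaD lifespan yeast strain shifted to restrictive glucose medium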); conditions: OD615, 48 h, at 10 µM, stronger effect = higher value
[11] = viability gain of MRP-1-high H69AR cells under doxorubicin, pilot screen, MRP-1 activator project, CellTiter-Glo, duplicate (AID 807;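 active = viability increase at or above a cutoff of the median across tested compounds plus 3 SD, cut at about 8.5% in these data, passing the limit was not always enough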;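 also: compound pretreatment 18-22 h then 72 h combined with doxorubicin; 0% = doxorubicin alone and 100% = vehicle without doxorubicin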); conditions: H69AR viability with doxorubicin, CellTiter-Glo luminescence; at 10 µM; stronger effect = higher value
[12] = growth suppression of beta-catenin knockout HCT116, pilot screen, human colon tumor cells (AID 823); conditions: CellTiter-Glo, 60 h, at 10 µM, stronger effect = lower value;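 also: 0% = wells killed by 20 µM Hyamine and 100% = untreated DMSO cell wells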
[13] = growth suppression of PTEN-deleted HCT116, pilot screen, cell-based, HCT116 clonal line, CellTiter-Glo (AID 824;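 active = viability at or below 27.92% in each of two runs, the all-compound median minus 4 SD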;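 also: 0% = 20 µM Hyamine control and 100% = vehicle cell control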); conditions: 60 h, at 10 µM, stronger effect = lower value
[14] = inhibitors of the yeast RAM network, pilot screen, dse1pr::URA3 reporter, 5-FOA selection (AID 869;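 active = inhibition over a set limit, the all-compound mean plus 3 SD, in both replicate runs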;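 also: 0% = DMSO wells with no growth and 100% = 10 µM 1-NA-PP1 with full growth; RAM network block rescues cells from 5-FOA so hits raise OD615 growth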); conditions: S. cerevisiae dse1pr::URA3 5-FOA growth, OD615, 2 d; at 10 µM; stronger effect = higher value; strain carries analog-sensitive mutant Cbk1 kinase
[15] = RAM signaling pathway blockade in yeast – S. cerevisiae, Pdr1DBD-CYC8 efflux-inhibited sensitized strain, primary screen (AID 1298;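 active = RAM network inhibition above 8.4% in each of two replicates, 3 SD over the compound average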;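 also: 0% = DMSO untreated cells without growth and 100% = 10 µM 1-NA-PP1 full growth; higher means more yeast growth rescued from 5-FOA killing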); conditions: S. cerevisiae cbk1-as DSE1-URA3 strain, 5-FOA growth OD615, 2 d; at 50 µM; stronger effect = higher value
[16] = H69AR cells + 2 uM doxorubicin, measured here: viability with 2 uM doxorubicin, stronger effect = lower value
[17] = H69AR cells, compound alone cytotoxicity

Structure (SMILES) | viability [1] | Her2 level [2] | viability [3] | viability [4] | viability [5] | differential viability (reversal) ([6]; H69AR cells + 2 uM doxorubicin) | viability [6, 16] | viability [6, 17] | inhibition [7] | inhibition [8] | growth inhibition [9] | growth inhibition [10] | viability increase [11] | viability [12] | viability [13] | inhibition [14] | RAM network inhibition [15]
CCOCCCNC(=O)C(NC(=O)c1ccccn1)c1ccc(C)cc1 (stereo not given) | 94.5% | 120% (inactive) | 94.5% (inactive) | 104% (inactive) | 106% (inactive) | 8.57% (inactive) | 97.3% | 106% | -2.6% (inactive) | 1.9% (inactive) | -4.42% (inactive) | 1.57% (inactive) | -0.13% (inactive) | 108% (inactive) | 97.3% (inactive) | 0.07% (inactive) | 0.36% (inactive)
COc1cc(NC(=O)C2C3C=CC(C3)C2C(=O)O)c(OC)cc1Cl (stereo not given) | 86% | 95% (inactive) | 86% (inactive) | 98.4% (inactive) | 98.3% (inactive) | 4.4% (inactive) | 93.9% | 98.3% | -2.16% (inactive) | -3.61% (inactive) | -4.4% (inactive) | -20.4% (inactive) | -1.99% (inactive) | 101% (inactive) | 91.8% (inactive) | 2.7% (inactive) | 1.54% (inactive)
COc1ccc(NC(=O)CSc2nc3c(c(=O)n2-c2ccc(F)cc2)SCC3)cc1 | 100% | 102% (inactive) | 100% (inactive) | 81.3% (inactive) | 95.5% (inactive) | 3.3% (inactive) | 92.2% | 95.5% | -6.27% (inactive) | -1.15% (inactive) | -8.95% (inactive) | -14.3% (inactive) | 0.22% (inactive) | 94% (inactive) | 90.7% (inactive) | -0.265% (inactive) | 3.09% (inactive)
Cc1ccccc1CSc1nnc(C)c(=O)[nH]1 | 90% | 106% (inactive) | 90% (inactive) | 104% (inactive) | 97.2% (inactive) | 4.72% (inactive) | 92.5% | 97.2% | -3.2% (inactive) | -0.17% (inactive) | -7.61% (inactive) | -2.98% (inactive) | -1.7% (inactive) | 98.8% (inactive) | 99% (inactive) | 0.815% (inactive) | 1.17% (inactive)
COc1ccc(C(=O)NCC(=O)NC2=NCCS2)cc1 | 100% | 104% (inactive) | 100% (inactive) | 120% (inactive) | 102% (inactive) | 10.7% (inactive) | 91% | 102% | -4.67% (inactive) | 0.33% (inactive) | -1.83% (inactive) | -4.44% (inactive) | -1.93% (inactive) | 102% (inactive) | 98.1% (inactive) | 1.56% (inactive) | 2.03% (inactive)
CC(=O)c1cc2c(cc1NC(=O)CN1CCN(C(=O)c3ccco3)CC1)OCO2 | 90% | 120% (inactive) | 90% (inactive) | 92.5% (inactive) | 86.3% (inactive) | -3.21% (inactive) | 89.5% | 86.3% | -5.47% (inactive) | -3.5% (inactive) | 0.565% (inactive) | -17.1% (inactive) | -3.21% (inactive) | 98.2% (inactive) | 97% (inactive) | 2.79% (inactive) | 0.37% (inactive)
CC1(C)Cc2ccccc2C(N)=C1C#N | 93.5% | 111% (inactive) | 93.5% (inactive) | 87.5% (inactive) | 93.7% (inactive) | 9.91% (inactive) | 83.8% | 93.7% | 4.81% (inactive) | -3.11% (inactive) | 4.29% (inactive) | -0.06% (inactive) | -0.77% (inactive) | 89.9% (inactive) | 91.8% (inactive) | 0.81% (inactive) | 0.69% (inactive)
COCCOC(=O)C1=C(C)N=c2s/c(=C\c3cccs3)c(=O)n2C1c1cccs1 (stereo not given) | 91.5% | 77% (inactive) | 91.5% (inactive) | 82.4% (inactive) | 71.9% (inactive) | -4.05% (inactive) | 75.9% | 71.9% | -6.89% (inactive) | -8.17% (inactive) | -9.14% (inactive) | 1.78% (inactive) | -0.91% (inactive) | 86.3% (inactive) | 82.7% (inactive) | 2.83% (inactive) | 6.91% (inactive)
CN1CCN(CC(=O)N2c3ccccc3C(C)(c3ccccc3)CC2(C)C)CC1 (stereo not given) | 87% | 103% (inactive) | 87% (inactive) | 78.8% (inactive) | 65.8% (inactive) | -31.3% (inactive) | 97.1% | 65.8% | -0.38% (inactive) | 2% (inactive) | -9.57% (inactive) | -2.67% (inactive) | -6.54% (inactive) | 49.1% (inactive) | 50.7% (inactive) | 0.685% (inactive) | 1.99% (inactive)
Cn1c(SCC(=O)Nc2ccc(F)cc2)nnc1-c1cccnc1 | 93% | 106% (inactive) | 93% (inactive) | 96.5% (inactive) | 104% (inactive) | 12.8% (inactive) | 90.8% | 104% | -3.87% (inactive) | -2.5% (inactive) | -8.06% (inactive) | 0.86% (inactive) | 2.18% (inactive) | 104% (inactive) | 101% (inactive) | 0.43% (inactive) | 4.04% (inactive)
